Z-score and composite z-score data for 6 compounds are collected here from PubChem BioAssay.

Assay [1] is described as follows: E. coli DRC41 culture turbidity changes, primary screen, E. coli filamentation inducer project, strain DRC41, OD650, 48 h (AID 1152).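 Further: E. coli MC1000 strain DRC41 lacking acrAB efflux pump and sulA.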 Particulars: E. coli DRC41 (acrAB sulA), higher = more signal, called active from +8 up or from −8 down.
The nature of assay [2]: small-molecule binders of probe aLefty1, primary screen, biochemical, small-molecule microarray, 635/667 nm fluorescence (AID 1153).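 Further: score merges spot fluorescence with signal-to-noise ratio from the scanned slide images.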 The settings on record: higher = more signal.
A short description of assay [3]: PSAC antagonists in infected red cells, primary screen, cell-based, P. falciparum Indochina, OD700, 1 h (AID 1154). The settings on record: P. falciparum Indochina infected RBC osmotic lysis, higher = more signal, called active from +8 up or from −8 down.
Assay [4] is described as follows: PSAC antagonists in infected red cells, primary screen, cell-based, P. falciparum Indochina, OD700, 2 h (AID 1155).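 Further: lysis reports solute entry through the parasite surface anion channel PSAC; channel blockers reduce lysis of infected cells.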 The settings on record: P. falciparum Indochina infected erythrocytes, osmotic lysis OD700; higher = more signal, called active from +8 up or from −8 down.
Assay [5] can be described thus: osmotic lysis modulators in infected erythrocytes, primary screen, PSAC antagonist project, cell-based, P. falciparum Indochina, OD700, 3 h (AID 1156). Particulars: higher = more signal, called active from +8 up or from −8 down.
The nature of assay [6]: PSAC antagonists in infected red cells, primary screen, cell-based, P. falciparum Indochina, OD700, 18 h (AID 1157). Particulars: P. falciparum Indochina infected erythrocytes, osmotic lysis OD700, 18 h; higher = more signal, called active from +8 up or from −8 down.
A short description of assay [7]: modulators of S6 phosphorylation in cells, primary screen, cell-based, A549, cytoblot, luminescence, serum-stimulated (AID 1158).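 Further: serum-stimulated A549 lung adenocarcinoma cells; signal is phosphorylated S6 detected by cytoblot immunostaining with HRP secondary.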 The settings on record: A549 phospho-S6 cytoblot, 5 h, higher = more signal.
Assay [8] addresses NADPH oxidase 2 (Homo sapiens) (UniProt P04839). As to the kind of experiment: NOX2-dependent H2O2 signal modulators, primary screen, NOX inhibitor project, cell-based, HEK293-NOX2, PMA-stimulated, Amplex Red fluorescence (AID 1159). Further: test concentration not given here. Particulars: 45 min, higher = more signal, called active from +8 up or from −8 down.
The target of assay [9] is NADPH oxidase 4 (Homo sapiens) (UniProt Q9NPH5). Put plainly: NOX4-dependent H2O2 signal modulators, primary screen, NOX inhibitor project, cell-based, HEK293-NOX4, tetracycline-induced, Amplex Red fluorescence (AID 1160). The settings on record: 45 min, higher = more signal, called active from +8 up or from −8 down.
Chain of NADPH oxidase 4 (Homo sapiens) (Q9NPH5 whole entry, looked up): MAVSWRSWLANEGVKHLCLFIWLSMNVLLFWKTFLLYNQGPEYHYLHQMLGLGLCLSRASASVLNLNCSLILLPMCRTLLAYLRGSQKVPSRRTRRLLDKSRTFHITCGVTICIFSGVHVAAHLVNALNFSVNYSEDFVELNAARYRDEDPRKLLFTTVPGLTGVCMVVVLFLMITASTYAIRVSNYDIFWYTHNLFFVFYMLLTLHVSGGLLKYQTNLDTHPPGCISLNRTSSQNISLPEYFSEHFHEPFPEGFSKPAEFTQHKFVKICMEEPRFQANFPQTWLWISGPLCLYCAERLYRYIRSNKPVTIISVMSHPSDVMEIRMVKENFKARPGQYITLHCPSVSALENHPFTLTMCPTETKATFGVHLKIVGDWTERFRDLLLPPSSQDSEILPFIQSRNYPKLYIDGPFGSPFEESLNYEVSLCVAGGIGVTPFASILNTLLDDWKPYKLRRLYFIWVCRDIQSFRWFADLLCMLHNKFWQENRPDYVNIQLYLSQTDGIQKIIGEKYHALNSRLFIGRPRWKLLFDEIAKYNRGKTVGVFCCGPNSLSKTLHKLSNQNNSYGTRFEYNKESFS
Assay [10] has as its target NADPH oxidase 5 (Homo sapiens) (UniProt Q96PH1). Put plainly: NOX5-dependent H2O2 signal modulators, primary screen, NOX inhibitor project, cell-based, HEK293-NOX5, Amplex Red fluorescence (AID 1161). The settings on record: HEK293-NOX5, ionomycin, 45 min, higher = more signal.
A short description of assay [11]: A549 cell viability effects, profiling panel, calcein-AM fluorescence, 48 h, basal (AID 1162). Further: test concentration not given here. Particulars: higher = more signal.
Assay [12] can be described thus: adipocyte viability effects, profiling panel, cell-based, 3T3-L1 adipocytes, calcein-AM fluorescence, 48 h, basal (AID 1163). Further: test concentration not given here. Particulars: 3T3-L1 adipocytes viability, higher = more signal.
Assay [13] can be described thus: HepG2 cell viability effects, profiling panel, calcein-AM fluorescence, 48 h, basal (AID 1164). Further: test concentration not given here. Particulars: higher = more signal.
A short description of assay [14]: MM1S cell viability effects, profiling panel, calcein-AM fluorescence, 48 h, basal (AID 1165).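 Further: viability of MM1S multiple myeloma cells under basal unstimulated conditions; test concentration not given here.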 The settings on record: higher = more signal.
Assay [15] in a line: basal RPMI8226 viability, no added stimulus, profiling panel, cell-based, calcein-AM fluorescence, 48 h, PK04 Diversity Set (AID 1166).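 Further: cells grown under basal conditions without added stimulus; test concentration not given here.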 Particulars: RPMI8226 myeloma viability, higher = more signal.
Assay [16] in a line: basal HepG2 mitochondrial membrane potential changes, profiling panel, cell-based, JC-1 fluorescence, 24 h, 100 nL compound (AID 1167). Further: test concentration not given here. Particulars: higher = more signal.
Assay [17] in a line: basal 3T3-L1 adipocyte mitochondrial potential changes, profiling panel, cell-based, JC-1 fluorescence, 3T3-L1 adipocytes, 24 h, 100 nL compound (AID 1168). Further: test concentration not given here. The settings on record: JC-1 mitochondrial fluorescence, higher = more signal, called active from +8 up or from −8 down.
Assay [18] is described as follows: basal RPMI8226 mitochondrial membrane potential changes, profiling panel, cell-based, JC-1 fluorescence, 24 h, 100 nL compound (AID 1169). Further: test concentration not given here. The settings on record: RPMI8226 myeloma, JC-1 mitochondrial potential fluorescence, higher = more signal.
The nature of assay [19]: basal MM1S mitochondrial membrane potential changes, profiling panel, cell-based, JC-1 fluorescence, 24 h, 100 nL compound (AID 1170). Further: test concentration not given here. The settings on record: higher = more signal.
Assay [20] can be described thus: A549 lung cancer cell viability effects, profiling panel, resazurin fluorescence, 24 h, PK04 Diversity Set (AID 1171). Further: test concentration not given here. Particulars: higher = more signal, called active from +8 up or from −8 down. A general note: The colour change of resazurin is a common sign of viable cells or microbes.

Active and inactive are the calls of the source.

Chain of NADPH oxidase 5 (Homo sapiens) (Q96PH1 whole entry, looked up): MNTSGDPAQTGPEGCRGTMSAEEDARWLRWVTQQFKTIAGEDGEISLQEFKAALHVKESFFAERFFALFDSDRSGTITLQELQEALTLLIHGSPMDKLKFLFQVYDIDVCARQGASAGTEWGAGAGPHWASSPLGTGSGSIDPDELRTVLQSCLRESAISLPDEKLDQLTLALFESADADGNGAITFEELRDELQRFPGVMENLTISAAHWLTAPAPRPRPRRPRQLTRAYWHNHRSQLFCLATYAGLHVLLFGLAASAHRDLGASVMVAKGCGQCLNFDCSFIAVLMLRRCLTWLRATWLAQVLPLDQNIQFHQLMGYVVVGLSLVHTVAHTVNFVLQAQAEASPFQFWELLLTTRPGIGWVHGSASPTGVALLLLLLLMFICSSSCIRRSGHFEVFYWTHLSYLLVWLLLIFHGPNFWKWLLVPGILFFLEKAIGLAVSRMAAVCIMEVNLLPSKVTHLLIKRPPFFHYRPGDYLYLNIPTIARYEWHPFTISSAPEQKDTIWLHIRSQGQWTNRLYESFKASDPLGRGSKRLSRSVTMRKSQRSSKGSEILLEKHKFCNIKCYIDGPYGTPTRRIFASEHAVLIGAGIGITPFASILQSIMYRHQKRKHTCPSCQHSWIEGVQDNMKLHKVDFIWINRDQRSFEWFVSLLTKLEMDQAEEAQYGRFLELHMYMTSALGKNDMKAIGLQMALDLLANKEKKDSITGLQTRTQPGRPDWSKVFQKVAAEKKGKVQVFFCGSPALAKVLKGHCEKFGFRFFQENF
Chain of NADPH oxidase 2 (Homo sapiens) (P04839 whole entry, looked up): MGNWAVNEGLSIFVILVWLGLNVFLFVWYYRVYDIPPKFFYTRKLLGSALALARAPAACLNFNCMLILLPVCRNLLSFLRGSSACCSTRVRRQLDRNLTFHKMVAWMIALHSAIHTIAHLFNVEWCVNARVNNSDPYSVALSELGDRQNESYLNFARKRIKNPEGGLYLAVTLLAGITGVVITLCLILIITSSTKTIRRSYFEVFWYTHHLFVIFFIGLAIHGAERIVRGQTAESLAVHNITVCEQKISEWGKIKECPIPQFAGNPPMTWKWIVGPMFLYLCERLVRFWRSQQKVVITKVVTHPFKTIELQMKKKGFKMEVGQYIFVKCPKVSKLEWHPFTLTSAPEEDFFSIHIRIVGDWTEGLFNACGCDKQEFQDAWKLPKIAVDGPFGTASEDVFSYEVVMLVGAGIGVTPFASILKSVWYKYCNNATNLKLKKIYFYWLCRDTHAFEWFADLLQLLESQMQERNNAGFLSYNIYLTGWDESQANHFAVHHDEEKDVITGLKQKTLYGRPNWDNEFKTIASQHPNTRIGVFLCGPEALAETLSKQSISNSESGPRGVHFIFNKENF

Turning to `[N-]=[N+]=Nc1ccccc1[C@H]1OC(c2ccc(OCCCO)cc2)=N[C@@]1(Cc1ccccc1)C(=O)NCC(O)CO` (stereo not given in full), the z-score in assay [1] is 0.348 (inactive); in [3] it was 33.6 (active); in [4], 30.4 (active); in assay [5] it was 0.849 (inactive); in assay [6], 8.56 (active); in assay [7] it was -0.0737. Further, the z-score in assay [8] is -0.455 (inactive); in assay [9], 1.67 (inactive); in [10], 1.31; in [11], -0.761; in [12], 0.405; in assay [13], -0.629. Also, the z-score in assay [14] was -1.5; in assay [15], -2.2; in assay [16], 0.854; in assay [17], 0.291 (inactive); in assay [18], -0.925; in [19] it was -1. In addition, in assay [20], the z-score was -0.949 (inactive). Also, the composite z-score in assay [2] was determined as 0.425.

Turning to `C[N+](C)(C)CCCC[C@@H]1NC(=O)[C@H]2C[C@@H](C(=O)NCCCCCNC(=O)CS)[C@@H](c3cccc(OCCO)c3)N2C1=O`, the z-score in assay [1] was 0.19 (inactive); in assay [3] it was 1.59 (inactive); in [4], -0.0251 (inactive); in assay [5], -0.89 (inactive); in assay [6], 0.204 (inactive); in assay [7] it was -0.0362. In addition, the z-score in assay [8] was 1.94 (inactive); in assay [9] it was 0.816 (inactive); in assay [10], 1.35; in assay [11], 0.316; in [12] it was 0.571; in [13], -0.953. For the same compound, the z-score was -0.631 in assay [14]; 0.37 in assay [15]; 1.09 in [16]; 0.127 (inactive) in assay [17]; 0.812 in [18]; 0.415 in [19]. The z-score in [20] is -0.219 (inactive). For the same compound, the composite z-score in [2] came out at 0.144.

With `C=C(COC)C(=O)CC[C@H](OC(=O)c1cccnc1)c1ccc(OCCO)cc1`, the z-score in assay [1] is -0.367 (inactive); in assay [3], 9.54 (active); in assay [4], 1.2 (inactive); in assay [5], 0.247 (inactive); in assay [6] it was 0.553 (inactive); in assay [7] it was -0.271. For the same compound, the z-score was -0.253 (inactive) in assay [8]; 0.592 (inactive) in assay [9]; -1.26 in assay [10]; 0.369 in assay [11]; 0.0993 in assay [12]; 0.143 in assay [13]. The z-score in [14] was -1.93; in [15], -0.418; in [16], -1.02; in assay [17] it was -0.351 (inactive); in [18], 0.878; in [19] it was -0.0164. The z-score in assay [20] was -0.552 (inactive). Besides, the composite z-score in assay [2] is -0.285.

`Cc1ccc(S[C@]2(C(=O)NCCCN(C)C)CC(=O)N(Cc3ccccc3C(F)(F)F)[C@@H]2c2ccc(CO)cc2I)cc1`: the z-score in assay [1] is -0.527 (inactive); in [3], 3.14 (inactive); in assay [4], 0.684 (inactive); in assay [5] it was 0.32 (inactive); in assay [6], 0.377 (inactive); in assay [7], -0.579. Besides, the z-score in [8] was -0.632 (inactive); in assay [9], -1.08 (inactive); in assay [10], 1.96; in assay [11] it was 0.476; in assay [12] it was 0.449; in assay [13], -0.297. Also, the z-score in assay [14] is -2.72; in [15], -1.87; in [16], -0.817; in assay [17], -0.395 (inactive); in assay [18], -0.302; in assay [19], -1.35. Besides, the z-score in [20] is 0.537 (inactive). The composite z-score in [2] is -0.629.

On to `COCCCN1C(=O)[C@@]2(c3ccc([N+](=O)[O-])cc3)CC(=O)N(CC34CC5CC(CC(C5)C3)C4)[C@@H]2c2ccc(CO)cc21`, for which the z-score in assay [1] is 0.172 (inactive); in assay [3], -0.409 (inactive); in [4], 0.28 (inactive); in assay [5], 1.48 (inactive); in assay [6], 0.0583 (inactive); in assay [7], 0.261. The z-score in assay [8] is 0.307 (inactive); in assay [9], 0.183 (inactive); in assay [10], 0.482; in [11], 0.555; in assay [12] it was -0.731; in assay [13], 1.07. The z-score in [14] was 0.657; in assay [15], 1.12; in assay [16], 0.722; in assay [17], 0.0634 (inactive); in [18], 0.25; in [19], -1.87. Also, the z-score in assay [20] was -1.25 (inactive). This compound returned a composite z-score in assay [2] of -0.298.

Turning to `CN1C(=O)C2C(C3CC3)C=C3CN(Cc4cccc(Cl)c4)[C@@H]([C@@H](O)Cc4ccccc4)C3C2C1=O` (stereo not given in full), the z-score in assay [1] is 1.14 (inactive); in assay [3], 8.18 (active); in [4], 1.25 (inactive); in [5], 1.57 (inactive); in assay [6] it was 0.918 (inactive); in [7] it was 0.775. For the same compound, the z-score in assay [8] is -0.38 (inactive); in [9], 0.0765 (inactive); in [10], 0.168; in [11], 1.19; in assay [12] it was 0.638; in assay [13], 0.506. Besides, the z-score is -1.81 in assay [14]; -2.67 in [15]; 1.24 in assay [16]; -0.424 (inactive) in [17]; -0.426 in assay [18]; -0.939 in assay [19]. Besides, the z-score in assay [20] was 0.43 (inactive). This compound also gave a composite z-score in [2] of 0.2.
